# Compound activity (PubChem BioAssay)
# Glioma ERSR ind = qHTS for Inducers of the Endoplasmic Reticulum Stress Response (ERSR) in Human Glioma: qHTS; U87-MG GRP78 promoter luciferase reporter, 16 h; Potency, µM, usual class: activators; hit rate 0.02% among 420,000; AID 602332, 2012; further: series mostly up to about 76 µM; nearly all actives have a fitted effect of over 35% in size
#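 Stably transfected U87-MG glioma cells carrying a GRP78-based luciferase sensor; 16 h compound incubation. Luminescence end-point read 10 min after Bright-Glo addition at room temperature.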
# D3 ag = qHTS of D3 Dopamine Receptor Agonist: qHTS; D3R DiscoveRx beta-arrestin cells, luminescence, 90 min; max activation, %; hit rate 0.58% among 410,000; D(3) dopamine receptor (Homo sapiens), P35462; AID 652048, 2013; in the data active means max activation above about 30%
# Target sequence (P35462 whole entry, looked up): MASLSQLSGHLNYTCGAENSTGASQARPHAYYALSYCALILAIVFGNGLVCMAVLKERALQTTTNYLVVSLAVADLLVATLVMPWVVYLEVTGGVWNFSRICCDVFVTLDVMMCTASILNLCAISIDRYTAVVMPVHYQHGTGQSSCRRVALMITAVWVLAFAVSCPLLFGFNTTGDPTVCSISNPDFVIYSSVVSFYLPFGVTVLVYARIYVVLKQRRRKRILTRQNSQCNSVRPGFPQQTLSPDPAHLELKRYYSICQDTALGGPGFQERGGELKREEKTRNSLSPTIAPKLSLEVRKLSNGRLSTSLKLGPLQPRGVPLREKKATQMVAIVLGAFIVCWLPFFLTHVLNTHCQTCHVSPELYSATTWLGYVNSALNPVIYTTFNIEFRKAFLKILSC
#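 Agonist-mode cell screen: cells plated at 1500/well and incubated overnight at 37 °C, then exposed to library compounds for 90 min at 37 °C. Detection reagent was added for 30–60 min at room temperature, and luminescence was read.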
# Nrf2 ARE act = qHTS of Nrf2 Activators; AREc32 ARE-luciferase reporter (MCF7-derived line), luminescence, 24 h; hit rate 0.31% among 410,000; Potency, µM (series often up to 46.1 µM), usual class: activators; further: nearly all actives have a fitted effect of over 65% in size
#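 Luciferase luminescence (Steady-Glo, 30 min at room temperature) served as the read-out of ARE activation in AREc32 cells treated with compounds for 24 hr at 37 deg C.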
# DRD3 antagonist = qHTS of D3 Dopamine Receptor Antagonist: qHTS. D(3) dopamine receptor (Homo sapiens), P35462. D3R cells, DiscoveRx beta-arrestin luminescence, antagonist mode; hits give low values. max response, negative = inhibition, %. hit rate 2.5% among 360,000. AID 652054, 2013; in the data active means max response below about -50%; inconclusive means no clear call, values can overlap the other calls
#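 Cells plated overnight at 1500 cells/well, then exposed to library compounds with dopamine controls for 90 minutes at 37 degrees C. DiscoveRx reagent added for 30–60 minutes at room temperature; luminescence read, quantitative HTS format.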
# A number is an active result; . = inactive; ? = inconclusive; / = no result shown; [ ] = remark or other dose. An excerpt weighted towards active compounds, which were near 3% of everything screened. Unless noted, the call rests on the fitted dose curve; in most records, active means well fitted curve in the direction sought with a large enough effect; inconclusive means small, poorly fitted or top-dose-only effect, or another doubt; inactive means no such curve, though single readings can be large; an effect the other way counts as inactive or inconclusive.
SMILES,Glioma ERSR ind,D3 ag,Nrf2 ARE act,DRD3 antagonist
CC(C)C[C@H](NC(=O)c1[nH]cnc1C(=O)Nc1ccc(CNC(=O)OC(C)(C)C)cc1)C(=O)OCc1ccccc1,.,.,.,.
Cc1ccc2[nH]c(-c3ccccc3)c(CN3CCN(C)CC3)c(=O)c2c1,.,.,.,-76.0
CCCNC(=O)OC[C@@H]1O[C@H](CCON=C(C)C)C=C[C@@H]1Oc1ccc(OC)cc1,.,/,/,/
O=C1CC(=C(c2ccccc2)c2ccccc2)C(=O)N1CCCCN1CCN(c2cccc(Cl)c2)CC1,.,.,.,-52
Cc1ccc(-c2nn3c(C)nnc3c3ccccc23)cc1S(=O)(=O)NC(C)c1ccccc1 (centres undefined),.,.,.,-54
Cc1ccc(N2CC(NC(=O)c3ccc(Br)o3)CC2=O)cc1C (centres undefined),.,.,.,/
COc1ccc(C(CCNCc2ccc(N(C)C)cc2)c2ccccc2OC)cc1 (centres undefined),.,.,.,-55
COC(=O)c1cc2c(C)c(C)c3ccccn3c-2c1C(=O)OC,.,.,.,-52
Cc1ccc(N2CCN(CCCN3C(=O)C4CCCN4C3=O)CC2)cc1 (centres undefined),.,.,.,.
CCOCC(=O)Nc1c(C(=O)Nc2ccc(OC)cc2OC)oc2ccccc12,.,73,.,.
C=CCN=c1scc(-c2ccco2)n1/N=C/c1ccc(O)c(O)c1O,.,184,?,.
O=[N+]([O-])c1ccc(C2=NN(CCO)C(=Nc3ccc(OC(F)(F)F)cc3)SC2)cc1,.,.,.,-56
CCc1c(C)sc(NC(=O)c2cccs2)c1C(=O)OC(C)C,.,.,.,-54
CC[C@H](C)N,.,/,/,/
C=CCNC(=O)c1cc(-c2ccccc2)sc1N,/,.,/,.
CCN(CC)Cc1cc(Nc2ccnc3cc(Cl)ccc23)ccc1O,.,.,.,.
CC(C)(C)n1nnnc1C(c1cccs1)N1CCN(C/C=C/c2ccccc2)CC1 (centres undefined),.,.,.,-122
COc1ccc(CC(=O)NC2CC(=O)N(c3cccc(F)c3)C2)cc1OC (centres undefined),.,.,.,/
COc1ccc(S(=O)(=O)n2nc(-c3cc(OC)c(OC)c(OC)c3)cc2N)cc1OC,.,.,.,.
CCOC(=O)C1CCCN(Cc2ccc3c(c2)OCO3)C1 (centres undefined),.,.,.,-100
COc1ccc(S(=O)(=O)N2CCN(CCOc3ccccc3Cl)CC2)cc1OC,.,36,.,.
COc1ccc2nc(Sc3c([N+](=O)[O-])nc(C)n3Cc3ccccc3)[nH]c2c1,.,.,?,-75
COc1ccc(-n2sc3ccc(F)cc3c2=O)cc1,.,.,.,-55
CC(C)C[C@H]1CN=C(Nc2ccccc2)N1CCCC1CCCC1,.,.,.,-51
Cc1ccc(C2CC(=O)NC(SCc3ccccc3)=C2C#N)o1 (centres undefined),.,.,.,-62
SMILES,Glioma ERSR ind,D3 ag,Nrf2 ARE act,DRD3 antagonist
CN(Cc1cnc2ccccn12)C(=O)c1cc(NC(=O)c2ccccc2)cc2ncn(C3CCCC3)c12,.,/,/,/
Cc1ccccc1C(=O)NC1(C(F)(F)F)C(=O)Nc2c1c(=O)[nH]c(=O)n2-c1ccc(F)cc1 (centres undefined),.,.,.,/
COc1cc(CNCc2ccccn2)ccc1OCc1ccc(Cl)cc1Cl,.,.,.,-67
O=S(=O)(c1ccc(OCC(O)CN2CCN(c3ccccc3)CC2)cc1)N1CCOCC1 (centres undefined),.,43,.,.
Cc1oc(-c2ccccc2NC(=O)c2ccccc2)nc1CNC(=O)C1CC(=O)OC12CCCCC2 (centres undefined),.,/,/,/
O=C(C[n+]1ccccc1Cl)c1ccc(F)cc1,.,/,/,/
CCC1C(=O)N(c2nc(C)cc(C)n2)N=C1C (centres undefined),.,.,.,.
Cc1ccc(C(=O)Nc2nc(-c3ccccn3)cs2)o1,.,.,.,.
Cc1ccc(C(=O)Nc2cnn(-c3ccc(C(=O)N(C)Cc4n[nH]c5c4CCCC5)cc3)c2)c(C)c1,.,/,/,/
Cc1ccccc1-c1cc(C(=O)Nc2sc(C)c(C)c2C(N)=O)c2ccccc2n1,.,.,.,.
COc1cc(CNC(=O)c2cnn(-c3ncc4c(n3)-c3ccccc3CC4)c2C)cc(OC)c1OC,.,/,/,/
CSc1ccc(CN(C)CCc2ccccn2)cc1,.,.,.,.
CC(=O)NCCNC(=O)CCCc1nnc2n(CC(C)C)c(=O)c3sccc3n12,.,.,.,/
Cc1ccc(-n2nc(C(=O)O)nc2-c2ccccc2)cc1,.,.,.,-51
CN=c1scc(-c2cccs2)n1/N=C/c1ccc(O)c(O)c1O,.,170,.,.
O=C(Nc1ccc(S(=O)(=O)Nc2nccs2)cc1)c1cc(-c2ccccn2)nc2ccccc12,.,.,.,?
CCOC(=O)C1CCCN(Cc2ccc(OC)cc2OC)C1 (centres undefined),.,.,.,-52
COC(=O)c1c(NC(=O)c2c(OC)cccc2OC)sc2c1CCCC2,.,.,.,/
COc1cc(/C=C2\SC(=S)N(NC(=O)c3ccccc3O)C2=O)ccc1O,.,.,.,.
O=C1N[C@H](Cc2ccccc2)COC(=O)[C@H](Cc2ccc(F)cc2)C/C=C\C[C@@H]1CC(=O)N(CCO)Cc1ccccc1,.,.,.,-56.9
COc1ccccc1C(C)NCC(=O)NCc1ccc(C)cc1 (centres undefined),.,.,.,-58
c1ccc(-c2cc(-c3cc(-c4ccccc4)on3)no2)cc1,.,.,.,.
CCCOC(=O)/C(=C\C=C\c1ccco1)NC(=O)c1ccccc1,.,.,12.6µM,.
O=S(=O)(c1ccc(OCC(O)CN2CCN(c3ccccc3O)CC2)cc1)N1CCOCC1 (centres undefined),.,.,.,.
Cc1ccc(CN=Cc2[nH]c3ccc(Br)c(Cl)c3c2O)cc1,.,.,?,-100.7
O=C(NCC1CCCO1)c1cc(-c2ccncc2)nc2ccccc12 (centres undefined),.,.,.,.
O=C(c1ccc(Br)o1)N1CCN(Cc2ccc3c(c2)OCO3)CC1,.,.,.,-81
N#C/C(=C\c1ccc(-c2nc3ccccc3s2)o1)C(N)=O,.,.,11µM,.
Cc1ccc(-n2nc(C(N)=O)nc2-c2ccccc2)cc1,.,.,.,.
N#Cc1cccc(C(c2nnnn2C2CCCC2)N2CCC(Cc3ccccc3)CC2)c1 (centres undefined),.,.,.,.
